# Among all 5,500 compounds or so, about 2,000 (36%) were called active. Not shown: some 18% with an inconclusive outcome. Some of the results follow. Values without a mark were called inactive. Rule as the data show it: active = normalized growth mostly below about 0.91 (no sharp cut-off); inconclusive = no clear call, values can overlap the other calls; inactive = mostly above about 0.92.
# Assay: chemical genetic growth profiling, strain panel (AID 1159580);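 also: tested at 20 µM; growth read once vehicle control cultures reached saturation at 30 °C; 1 = growth at the plate median or of vehicle wells; lower values mean less growth of the strain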
# Details: S. cerevisiae deletion strains, growth OD
# [1] = locus YDL101C, strain DUN1, active compounds read low
# [2] = locus YHR030C, strain SLT2, active compounds read low
smiles,measurement,setting,value
Cc1nn(Cc2n[nH]c(=S)o2)c(C)c1Br,normalized growth,"locus YAL013W, strain DEP1, active compounds read low",0.998
same,normalized growth,"locus YBR229C, strain ROT2, active compounds read low",0.993
same,normalized growth,[1],1
same,normalized growth,"locus YDR150W, strain NUM1, active compounds read low",0.933
same,normalized growth,"locus YEL061C, strain CIN8, active compounds read low",1.02
same,normalized growth,"locus YGR078C, strain PAC10, active compounds read low",0.981
same,normalized growth,[2],1.02
same,normalized growth,"locus YHR087W, strain rtc3, active compounds read low",0.983
same,normalized growth,"locus YJL187C, strain SWE1, active compounds read low",0.968
same,normalized growth,"locus YJR043C, strain POL32, active compounds read low",0.983
same,normalized growth,"locus YJR075W, strain HOC1, active compounds read low",0.979
same,normalized growth,"locus YKL190W, strain CNB1, active compounds read low",1.02
same,normalized growth,"locus YLR039C, strain RIC1, active compounds read low",1.02
same,normalized growth,"locus YLR058C, strain SHM2 (second series), active compounds read low",0.996
same,normalized growth,"locus YLR085C, strain ARP6, active compounds read low",1.09
same,normalized growth,"locus YLR262C, strain YPT6, active compounds read low",1.04
same,normalized growth,"locus YML094W, strain GIM5, active compounds read low",1.02
same,normalized growth,"locus YMR219W, strain ESC1, active compounds read low",0.996
same,normalized growth,"locus YMR263W, strain SAP30, active compounds read low",0.93
same,normalized growth,"locus YNL128W, strain TEP1, active compounds read low",1.01
same,normalized growth,"locus YNL153C, strain GIM3, active compounds read low",1.01
same,normalized growth,"locus YNL298W, strain CLA4 (second series), active compounds read low",1.05
same,normalized growth,"locus YNL322C, strain KRE1, active compounds read low",0.999
same,normalized growth,"locus YNR030W, strain Alg12, active compounds read low",1.01
same,normalized growth,"locus YPL055C, strain LGE1, active compounds read low",0.955
same,normalized growth,"locus YPL241C, strain CIN2, active compounds read low",1.02
same,normalized growth,"locus YPR135W, strain CTF4, active compounds read low",1.04
Cc1nn(Cc2nnc(SCc3cccc(C(F)(F)F)c3)o2)c(C)c1Br,normalized growth,"locus YAR019C, strain CDC15, active compounds read low",0.982
same,normalized growth,"locus YBL105C, strain PKC1, active compounds read low",0.969
same,normalized growth,"locus YBR135W, strain CKS1, active compounds read low",0.967
same,normalized growth,"locus YBR136W, strain MEC1, active compounds read low",0.97
same,normalized growth,"locus YBR160W, strain CDC28, active compounds read low",0.975
same,normalized growth,"locus YDL017W, strain CDC7, active compounds read low",0.977
same,normalized growth,"locus YDL028C, strain MPS1, active compounds read low",0.973
same,normalized growth,[1],0.972
same,normalized growth,"locus YDL108W, strain KIN28, active compounds read low",0.969
same,normalized growth,"locus YDL132W, strain cdc53, active compounds read low",0.969
same,normalized growth,"locus YDL214C, strain PRR2, active compounds read low",0.932
same,normalized growth,"locus YDR052C, strain DBF4, active compounds read low",0.983
same,normalized growth,"locus YDR054C, strain cdc34, active compounds read low",0.975
same,normalized growth,"locus YDR226W, strain ADK1, active compounds read low",0.977
same,normalized growth,"locus YDR477W, strain SNF1, active compounds read low",0.968
same,normalized growth,"locus YER123W, strain YCK3, active compounds read low",0.921
same,normalized growth,"locus YER133W, strain GLC7, active compounds read low",0.967
same,normalized growth,"locus YFL009W, strain cdc4, active compounds read low",0.973
same,normalized growth,"locus YFL029C, strain CAK1, active compounds read low",0.979
same,normalized growth,"locus YFR003C, strain YPI1, active compounds read low",0.971
same,normalized growth,"locus YFR019W, strain FAB1, active compounds read low",0.952
same,normalized growth,"locus YFR028C, strain CDC14, active compounds read low",0.963
same,normalized growth,"locus YGR040W, strain KSS1, active compounds read low",0.957
same,normalized growth,"locus YGR052W, strain FMP48, active compounds read low",0.965
same,normalized growth,"locus YGR092W, strain DBF2, active compounds read low",0.987
same,normalized growth,[2],1.03
same,normalized growth,"locus YHR079C, strain IRE1, active compounds read low",1
same,normalized growth,"locus YHR082C, strain KSP1, active compounds read low",1
same,normalized growth,"locus YHR205W, strain SCH9, active compounds read low",0.959
same,normalized growth,"locus YIL147C, strain SLN1, active compounds read low",0.968
same,normalized growth,"locus YJL095W, strain BCK1, active compounds read low",0.965
same,normalized growth,"locus YJL128C, strain PBS2, active compounds read low",0.945
same,normalized growth,"locus YJL157C, strain FAR1, active compounds read low",0.965
same,normalized growth,"locus YJR016C, strain ILV3, active compounds read low",0.978
same,normalized growth,"locus YJR066W, strain TOR1 (second series), active compounds read low",0.969
same,normalized growth,"locus YJR066W, strain TOR1, active compounds read low",1.03
same,normalized growth,"locus YKL048C, strain ELM1, active compounds read low",0.974
same,normalized growth,"locus YKL067W, strain YNK1, active compounds read low",0.944
same,normalized growth,"locus YKL101W, strain HSL1, active compounds read low",0.905
same,normalized growth,"locus YKL193C, strain SDS22, active compounds read low",0.971
same,normalized growth,"locus YKL203C, strain TOR2, active compounds read low",1.01
same,normalized growth,"locus YLR113W, strain HOG1, active compounds read low",0.854 (active)
same,normalized growth,"locus YLR133W, strain CKI1, active compounds read low",0.935
same,normalized growth,"locus YLR403W, strain SFP1, active compounds read low",0.949
same,normalized growth,"locus YML070W, strain DAK1, active compounds read low",0.916
same,normalized growth,"locus YMR001C, strain CDC5, active compounds read low",0.973
same,normalized growth,"locus YMR205C, strain PFK2 (second series), active compounds read low",0.946
same,normalized growth,"locus YMR277W, strain FCP1, active compounds read low",0.974
same,normalized growth,"locus YNL006W, strain LST8, active compounds read low",0.971
same,normalized growth,"locus YNL020C, strain ARK1, active compounds read low",0.942
same,normalized growth,"locus YNL161W, strain CBK1, active compounds read low",0.969
same,normalized growth,"locus YNL183C, strain NPR1, active compounds read low",0.99
same,normalized growth,"locus YNL207W, strain RIO2, active compounds read low",0.975
same,normalized growth,"locus YNL222W, strain SSU72, active compounds read low",0.97
same,normalized growth,"locus YNL307C, strain MCK1 (second series), active compounds read low",0.956
same,normalized growth,"locus YOL078W, strain AVO1, active compounds read low",0.967
same,normalized growth,"locus YOL136C, strain PFK27, active compounds read low",0.881
same,normalized growth,"locus YOR061W, strain CKA2, active compounds read low",0.952
same,normalized growth,"locus YOR119C, strain RIO1, active compounds read low",1.02
same,normalized growth,"locus YOR231W, strain MKK1, active compounds read low",0.91
same,normalized growth,"locus YOR329C, strain SCD5, active compounds read low",0.978
same,normalized growth,"locus YPL031C, strain PHO85, active compounds read low",0.961
same,normalized growth,"locus YPL153C, strain RAD53, active compounds read low",0.972
same,normalized growth,"locus YPL204W, strain HRR25, active compounds read low",0.932
same,normalized growth,"locus YPL209C, strain IPL1, active compounds read low",0.982
same,normalized growth,"locus YPL256C, strain CLN2, active compounds read low",0.965
same,normalized growth,"locus YPR025C, strain CCL1, active compounds read low",0.974
same,normalized growth,"locus YPR106W, strain ISR1, active compounds read low",0.975
same,normalized growth,"locus YPR111W, strain DBF20, active compounds read low",0.947
same,normalized growth,"strain NNK1, active compounds read low",0.961
same,normalized growth,"strain TSCII, active compounds read low",0.972

# From PubChem BioAssay AID1159580 (chemical genetic matrix, 2015)
